# According to PubChem BioAssay (NCATS):
# Inconclusive results are not listed. Where a call stands in place of a potency, no number is given. The source made the active and inactive calls. Unless noted, calls come from the whole dose curve; as a rule, active = well fitted curve in the direction sought with a large enough effect; inconclusive = small, poorly fitted or top-dose-only effect, or another doubt; inactive = no such curve, though single readings can be large; an effect the other way counts as inactive or inconclusive.
# Experiments:
# [1] = S16 Schwann cell PMP22 intronic element beta-lactamase assay (AID 624044; calls by dose curve; note: nearly all actives have a fitted effect of over 15% in size); conditions: S16 rat Schwann cells, PMP22 element beta-lactamase FRET, 24 h; series mostly up to 38.3 µM
# Procedure, shortened: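 Rat S16 Schwann cells with beta-Lac driven by a PMP22 intronic element, compound-treated 24 h at 37 °C. LiveBLAzer FRET B/G read: 460 nm normalized to potassium clavulanate vs DMSO; 535 nm FRET as viability; concentration-effect curves classified.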
# [2] = target: Ferritin light chain (Equus caballus) (UniProt P02791); assay: qHTS Validation Assay for Identification of Novel General Anesthetics (AID 2323); conditions: horse apoferritin, anesthetic-site fluorescent probe displacement; series mostly up to 76.9 µM
# Ferritin light chain (Equus caballus), sequence (P02791 2-175 limits assumed): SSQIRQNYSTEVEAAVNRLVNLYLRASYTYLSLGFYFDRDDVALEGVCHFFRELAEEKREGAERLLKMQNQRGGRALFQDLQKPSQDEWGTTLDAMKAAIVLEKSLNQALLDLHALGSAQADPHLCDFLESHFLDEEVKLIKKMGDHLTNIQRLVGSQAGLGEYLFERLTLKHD
# Procedure, shortened: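 Competitive displacement of profluorescent 1-aminoanthracene (1-AMA, 50% saturated solution in PBS) from 10 uM horse-spleen apoferritin. Compounds incubated 10 min at room temperature; fluorescence read at 380 nm excitation/535 nm emission, normalized to free 1-AMA and complex, fitted with four-parameter Hill equation.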
# [3] = target: Voltage-gated inwardly rectifying potassium channel KCNH2 (Homo sapiens) (UniProt Q12809); assay: qHTS Assay for Small Molecule Inhibitors of the Human hERG Channel Activity (AID 588834); conditions: U2OS BacMam hERG, FluxOR thallium flux fluorescence; series mostly up to 46.1 µM;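 note: top concentration of the series differs between compounds; lower thallium flux fluorescence means stronger hERG block; nearly all actives have a fitted effect of over 50% in size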
# Voltage-gated inwardly rectifying potassium channel KCNH2 (Homo sapiens), sequence (Q12809 whole entry, looked up): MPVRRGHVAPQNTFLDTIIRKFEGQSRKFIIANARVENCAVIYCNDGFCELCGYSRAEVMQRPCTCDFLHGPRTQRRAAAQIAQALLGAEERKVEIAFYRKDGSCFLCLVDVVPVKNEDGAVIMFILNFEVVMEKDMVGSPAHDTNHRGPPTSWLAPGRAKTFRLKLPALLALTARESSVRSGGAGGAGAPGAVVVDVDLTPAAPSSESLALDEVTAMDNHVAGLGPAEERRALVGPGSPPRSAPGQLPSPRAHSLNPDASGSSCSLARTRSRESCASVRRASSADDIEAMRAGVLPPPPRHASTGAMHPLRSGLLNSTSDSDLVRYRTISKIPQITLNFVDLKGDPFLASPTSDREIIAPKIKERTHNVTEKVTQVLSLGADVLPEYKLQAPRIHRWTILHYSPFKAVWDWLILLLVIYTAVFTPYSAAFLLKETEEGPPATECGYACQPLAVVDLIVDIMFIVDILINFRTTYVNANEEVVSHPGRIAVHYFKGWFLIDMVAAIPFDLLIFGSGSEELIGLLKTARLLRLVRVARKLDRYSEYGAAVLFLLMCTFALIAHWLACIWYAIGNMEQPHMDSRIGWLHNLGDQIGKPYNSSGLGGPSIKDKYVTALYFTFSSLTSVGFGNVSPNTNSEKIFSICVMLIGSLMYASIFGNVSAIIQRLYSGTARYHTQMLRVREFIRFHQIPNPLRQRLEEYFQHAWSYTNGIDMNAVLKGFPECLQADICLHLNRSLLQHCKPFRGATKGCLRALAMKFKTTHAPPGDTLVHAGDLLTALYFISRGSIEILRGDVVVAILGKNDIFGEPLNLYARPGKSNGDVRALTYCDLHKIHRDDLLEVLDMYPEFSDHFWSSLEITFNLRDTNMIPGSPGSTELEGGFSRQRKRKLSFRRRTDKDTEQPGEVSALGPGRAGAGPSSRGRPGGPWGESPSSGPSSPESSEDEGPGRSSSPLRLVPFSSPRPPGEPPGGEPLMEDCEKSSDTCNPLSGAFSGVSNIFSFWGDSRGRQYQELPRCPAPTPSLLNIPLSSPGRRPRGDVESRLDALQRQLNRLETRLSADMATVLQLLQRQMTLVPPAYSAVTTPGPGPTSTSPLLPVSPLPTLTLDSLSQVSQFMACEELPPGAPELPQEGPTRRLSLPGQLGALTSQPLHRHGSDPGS
# Procedure, shortened: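 U2OS cells transduced with hERG via BacMam (MOI ~100), plated 2000/well, loaded with FluxOR thallium dye, compound ~10 min, then stimulation buffer; fluorescence decrease read kinetically; AC50 from Hill fits.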
# [4] = target: Phospholipid hydroperoxide glutathione peroxidase GPX4 (Homo sapiens) (UniProt P36969); assay: Primary qHTS Assay for Inhibitors of Recombinant Selenoprotein Glutathione Peroxidase 4 (GPX4) (AID 1845192); conditions: recombinant GPX4, GR-coupled NADPH fluorescence, 15 min; series mostly up to 50 µM; note: nearly all actives have a fitted effect of over 65% in size
# Phospholipid hydroperoxide glutathione peroxidase GPX4 (Homo sapiens), sequence (P36969 whole entry, looked up): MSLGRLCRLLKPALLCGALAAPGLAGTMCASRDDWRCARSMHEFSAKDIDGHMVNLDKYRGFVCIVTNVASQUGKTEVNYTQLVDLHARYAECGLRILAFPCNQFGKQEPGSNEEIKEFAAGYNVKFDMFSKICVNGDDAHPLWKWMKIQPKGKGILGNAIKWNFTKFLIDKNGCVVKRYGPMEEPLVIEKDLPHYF
# Procedure, shortened: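 NADPH consumption, followed by fluorescence at 340/450 nm between 0 and 15 min, reports GPX4 activity via coupled glutathione reductase (100 nM). Enzyme 200 nM was pre-exposed to compound 30 min; 0.5 mM cumene hydroperoxide and 1 mM GSH served as substrates.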
# [5] = qHTS Assay for Identification of Small Molecule Antagonists for Thrombopoietin (TPO) Signaling Pathway (AID 918); conditions: TPO-dependent cell signaling reporter, antagonist mode; note: potency is the fitted concentration of half-maximal effect; nearly all actives have a fitted effect of over 60% in size
# Procedure, shortened: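 Ba/F3 (murine, hTPO-R, GPIIb-luc reporter); overnight IL-3 withdrawal; cpd + TPO 26 pM final (EC50); 24 h 37 C/5% CO2; Steadylite luminescence after 10 min RT.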
# [6] = target: Endonuclease 4 (Escherichia coli (strain K12)) (UniProt P0A6C1); assay: Counterscreen for APE1 Inhibitors: qHTS Validation Assay for Inhibitors of Endonuclease IV (AID 1708); conditions: E. coli endonuclease IV, DNA cleavage fluorescence; series mostly up to 57.1 µM
# Procedure, shortened: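 qHTS concentration-response format; LOPAC1280 tested under APE1-screen conditions. 2 nM enzyme, 15 min compound preincubation at RT, then 50 nM TAMRA/BHQ-2 abasic substrate; kinetic fluorescence read, three reads at 60 s intervals.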
# [7] = NCATS anti-infectives library activity on HEK293 viability as a counter-qHTS vs the C. elegans viability qHTS (AID 1745854); conditions: HEK293 viability counter-screen; series mostly up to 41.8 µM;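 note: HEK293 cells exposed to compounds for 24 hr before the viability read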
# Procedure, shortened: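 Compounds were acoustically plated (several concentrations, 1:5, final up to 41.7 uM), then 1500 HEK293 cells added per well and incubated 24 hr at 37C, 5% CO2. CellTiter-Glo was added and luminescence read after 10 min.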
# [8] = NCATS anti-infectives library activity on the primary C. elegans qHTS viability assay (AID 1745855; calls by dose curve; note: potency is the fitted concentration of half-maximal effect); conditions: C. elegans worm area imaging, day 7; series mostly up to 41.8 µM
# Procedure, shortened: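 Viability read-out is GFP fluorescence of PE254-GFP-FLuc C. elegans, measured by laser cytometry (488 nm) at day 0, 3 and 7. Ten L1 worms per well were incubated 7 days at 21 °C with compounds and bacterial capsules in S medium.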
smiles,measurement,setting,value
COC(=O)[C@@H]1[C@@H]2C[C@H]3c4[nH]c5ccccc5c4CCN3C[C@@H]2CC[C@@H]1O,Potency,[1],inactive
COc1ccccc1NC(=O)Nc1nc(-c2cccnc2)nc2ccccc12,outcome,[2],inactive
same,Potency,[3],inactive
N[C@H](Cc1cnc[nH]1)C(=O)O,Potency,[4],inactive
CC(C)(C)c1ccc(S(=O)(=O)/C=C\C#N)cc1,Potency,[5],794 nM (active)
COc1ccc2c(c1)c(CC(=O)N1CCOCC1)c(C)n2C(=O)c1ccc(Cl)cc1,Potency,[6],inactive
N#CC(=C(/N)Sc1ccccc1N)/C(C#N)=C(\N)Sc1ccccc1N,outcome,[7],inactive
same,Potency,[8],5150 nM (active)
